Here are results for three compounds from PubChem BioAssay (NCI).

This is part of a sample that, as a whole, favours compounds with a hit. Of some 83,000 tested, about 20% had one in any assay.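 Growth was measured after 48 h exposure to one concentration of compound in 96-well plates. Values under 10 count as active.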 Activity calls are given as the source filed them.

The test system of the assay is HL-60(TB) leukemia. Kind of assay: NCI-60 one-dose screen, 48 h (100 = growth as untreated, 0 = no growth, -100 = all killed). As to conditions: 10 µM unless noted.
On to `COC12C=C/C(=C(/C(=O)OCCSc3ccnn3C)C(=O)CCCCCCCCC3(OC)C=C/C(=C(/C(=O)OCCSc4ccnn4C)C(=O)CCCCCCCC1)O3)O2`, for which the growth is -6.91% (active).

On to `Nc1ncnc2[nH]ncc12`, for which the growth was 3.02% (active).

For `Cc1cccc(Cl)c1NC(=O)c1ccc2nc(NC(=O)NC3CCN(C)CC3)sc2c1`, the growth was 123% (inactive).
